Experimental findings from PubChem BioAssay (Tox21) are described below.

Assay [1] in a line: Nuclear factor erythroid 2-related factor 2/antioxidant responsive element (Nrf2/ARE) small molecule agonists: luciferase reporter gene qHTS assay in human keratinocytes (AID 1919969). Also: nearly all actives have a fitted effect of over 35% in size.
The target in assay [2] is Gonadotropin-releasing hormone receptor (Homo sapiens) (UniProt P30968). In words: Human gonadotropin-releasing hormone receptor (GnRHR) small molecule agonists, calcium flux assay in GnRHR-HEK293 cells (AID 1920063). Also: nearly all actives have a fitted effect of over 35% in size. The procedure, abridged: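 Stable human GnRHR HEK293 line. 18 h plating, then calcium dye for 1 h at 37 C. Agonist-mode compound addition from DMSO stocks; fluorescence monitored 3 min.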

For assay [3], the target named is KiSS-1 receptor (Homo sapiens) (UniProt Q969F8). In words: Human kisspeptin (KISS1R) small molecule agonists, calcium flux assay in KISS1R-HEK293 cells (AID 1920064; active = well fitted activation curve with a large enough effect in the repeat runs). The procedure, abridged:
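After overnight (18 h) culture at 37 C/5% CO2, human KISS1R-HEK293 cells received calcium dye for 1 h, then test compound; emission at 540 nm (excitation 480 nm) was tracked for 3 min.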

A short description of assay [4]: G protein-coupled receptor (GPCR) small molecule agonists, calcium flux assay: HEK293 wild type cell line counter screen (AID 1920065). The procedure, abridged: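 Following 18 h incubation at 37 C/5% CO2, plates got calcium dye for 1 h; compounds, ATP or DMSO were then pinned in and fluorescence followed kinetically (480/540 nm).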
A short description of assay [5]: p53 small molecule agonists, cell-based qHTS assay with human liver microsomes (AID 1963577). The method in brief:
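Fluorescence of the beta-lactamase reporter in p53RE-bla cells, detected with LiveBLAzer substrate (2 h, room temperature, dark), served as the read-out after 16 h compound exposure at 37 C with human liver microsomes and NADPH, each 0.5 mg/mL final.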

Assay [6] can be described thus: p53 small molecule agonists, cell-based qHTS assay with rat liver microsomes (AID 1963578). The procedure, abridged: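 Cells carrying a p53 response element–beta-lactamase reporter were plated and rested 5 h, then dosed with compound in DMSO plus rat liver microsomes and NADPH, each at 0.5 mg/mL final. After 16 h at 37 C, LiveBLAzer substrate was added for 2 h.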

A short description of assay [7]: p53 small molecule agonists, cell-based qHTS assay with human liver microsomes: qHTS cell viability counter screen (AID 1963579). Also: nearly all actives have a fitted effect of over 45% in size. The method in brief:
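Cytotoxicity counter screen: p53RE-bla, 4,000 cells/well; 5 h settle, 37 C/5% CO2; cpd + HLM 0.5 mg/mL + NADPH 0.5 mg/mL (final); 16 h, 37 C; CellTiter-Glo, 30 min RT, luminescence.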

Assay [8] in a line: p53 small molecule agonists, cell-based qHTS assay: qHTS cell viability counter screen (AID 1963581). Also: nearly all actives have a fitted effect of over 45% in size. The procedure, abridged:
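qHTS counter screen: 16 h compound exposure at 37 C of p53RE-bla HCT-116 cells (4,000 per well, seeded 5 h prior), cell viability by ATP luminescence.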

Assay [9] can be described thus: p53 small molecule agonists, cell-based qHTS assay (AID 1963582; active = well fitted activation curve with a large enough effect in the signal ratio in the repeat runs, not every such curve was filed as active; the % refers to the signal ratio). The procedure, abridged:
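Measured: fluorescence from cleaved LiveBLAzer substrate. System: p53RE-bla cells, 16 h compound treatment at 37 C, 2 h substrate step at room temperature.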

Assay [10] has as its target 5-hydroxytryptamine receptor 2A (Homo sapiens) (UniProt P28223). In words: 5-hydroxytryptamine receptor 2A (HTR2A) small molecule antagonists, cell-based qHTS assay (AID 1963586). Also: nearly all actives have a fitted effect of over 45% in size. Also: potency is read from the fitted curve at half-maximal effect. The procedure, abridged:
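CHO cells stably expressing human HTR2A were plated for 18 h at 37 C, then loaded with calcium dye for 1 h. Compounds were preincubated 5 min at room temperature before DOI (4 nM solution) was added. Kinetic fluorescence was read for 3 min.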

Assay [11] has the same target. In words: 5-hydroxytryptamine receptor 2A (HTR2A) small molecule agonists, cell-based qHTS assay (AID 1963587). Also: nearly all actives have a fitted effect of over 30% in size. The method in brief:
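HTR2A-CHO cells, plated 18 h at 37 C/5% CO2, dye-loaded 1 h at 37 C; compounds in DMSO added by pin tool (agonist mode). Intracellular calcium flux read as kinetic fluorescence on FDSS over 2 min at 1 s intervals.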

Assay [12] concerns the target Muscarinic acetylcholine receptor M1 (Homo sapiens) (UniProt P11229). In words: Cholinergic receptor muscarinic 1 (CHRM1) small molecule antagonists, cell-based qHTS assay (AID 1963588). Also: nearly all actives have a fitted effect of over 40% in size. The method in brief:
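Compounds were tested at 15 concentrations in three independent runs. Dye-loaded CHRM1-CHO cells were exposed 5 min at room temperature before stimulation by acetylcholine added at 50nM. Intracellular calcium was read kinetically on FDSS for 3 min.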

For assay [13] the target is unchanged. In words: Cholinergic receptor muscarinic 1 (CHRM1) small molecule agonists, cell-based qHTS assay (AID 1963589). Also: nearly all actives have a fitted effect of over 35% in size. The procedure, abridged:
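Kinetic fluorescence (1 s intervals) of calcium-sensitive dye in human M1 CHO cells after compound addition; cells pre-incubated 18 h at 37 C/5% CO2 and dye-loaded 1 h.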

A short description of assay [14]: cAMP Responsive Elements (CRE) small molecule agonists, cell-based qHTS assay (AID 1963590). The procedure, abridged: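 Test agents in DMSO were incubated 3 h at 37 C/5% CO2 with CRE-bla HEK 293T cells seeded 18 h earlier; LiveBLAzer B/G FRET substrate was added and read after 2 h at room temperature.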
Assay [15] is described as follows: cAMP Responsive Elements (CRE) small molecule antagonists, cell-based qHTS assay (AID 1963591; active = well fitted inhibition curve with a large enough effect in the signal ratio in the repeat runs, not every such curve was filed as active; the % refers to the signal ratio). The procedure, abridged: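 Reporter line CRE-bla HEK 293T in dialyzed-FBS DMEM; cells preincubated 18 h, treated 3 h with compound plus NKH477 (0.25 uM final); LiveBLAzer FRET, 2 h RT.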
Assay [16] concerns the target Beta-2 adrenergic receptor (Homo sapiens) (UniProt P07550). In words: Adrenergic beta2 receptor (ADRB2) small molecule antagonists, cell-based qHTS assay (AID 1963592). Also: series mostly up to about 92 µM; nearly all actives have a fitted effect of over 50% in size. The method in brief:
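Assay format: CHO-ADRB2 cells, 18-20hr seeding at 37C/5% CO2, then compound plus 1nM isoproterenol agonist mix for 0.5hr RT. Homogeneous time-resolved fluorescence cAMP detection after 1hr, expressed as 665/615 nm ratio.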

The target is the same in assay [17]. In words: Adrenergic beta2 receptor (ADRB2) small molecule agonists, cell-based qHTS assay (AID 1963593).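 Also: CHO cells stably overexpressing human ADRB2.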 The method in brief:
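CHO cells stably over-expressing ADRB2 were plated overnight at 37C, then dosed with compounds plus a stimulation mix containing 100uM IBMX and 25uM Ro-20-1724 for 0.5hr at room temperature. cAMP was measured by HTRF competition, 1hr.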

Assay [18] deals with D(2) dopamine receptor (Homo sapiens) (UniProt P14416). In words: Dopamine D2 receptor (DRD2) small molecule agonists, cell-based qHTS assay (AID 1963594). Also: nearly all actives have a fitted effect of over 35% in size. The procedure, abridged:
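HEK293 cells stably expressing DRD2 were cultured 24 h at 37 C, then given Ro20-1724 (0.1 mM final) and compounds for 10 min at room temperature. NKH477 (200nM) was then added for 30 min. cAMP was read by HTRF.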

The target is the same in assay [19]. In words: Dopamine D2 receptor (DRD2) small molecule antagonists, cell-based qHTS assay (AID 1963595; active = well fitted inhibition curve with a large enough effect in the signal ratio in the repeat runs, with a control signal flat; the % refers to the signal ratio). The method in brief:
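Human DRD2 antagonist qHTS measuring cAMP by HTRF. The cells are exposed to compound for 10 min, then to NKH477 (200 nM) and quinpirole (12 nM) for 30 min at RT, with Ro20-1724 (0.1 mM) present throughout.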

Assay [20] can be described thus: p53 small molecule agonists, cell-based qHTS assay with rat liver microsomes: qHTS cell viability counter screen (AID 1963580). Also: nearly all actives have a fitted effect of over 45% in size. The method in brief: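 Counter screen for cytotoxicity under metabolic activation: rat liver microsomes and NADPH, 0.5 mg/mL final each, added with compounds to p53RE-bla HCT-116 cells; 16 h at 37 C, then ATP luminescence read.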

Inconclusive results are not listed. The source holds several records for some structures; these can differ, active in one and inactive in another. Active and inactive are the calls of the source. Unless noted, calls follow the shape of the full dose curve.

Sequence of Muscarinic acetylcholine receptor M1 (Homo sapiens) (P11229 whole entry, looked up): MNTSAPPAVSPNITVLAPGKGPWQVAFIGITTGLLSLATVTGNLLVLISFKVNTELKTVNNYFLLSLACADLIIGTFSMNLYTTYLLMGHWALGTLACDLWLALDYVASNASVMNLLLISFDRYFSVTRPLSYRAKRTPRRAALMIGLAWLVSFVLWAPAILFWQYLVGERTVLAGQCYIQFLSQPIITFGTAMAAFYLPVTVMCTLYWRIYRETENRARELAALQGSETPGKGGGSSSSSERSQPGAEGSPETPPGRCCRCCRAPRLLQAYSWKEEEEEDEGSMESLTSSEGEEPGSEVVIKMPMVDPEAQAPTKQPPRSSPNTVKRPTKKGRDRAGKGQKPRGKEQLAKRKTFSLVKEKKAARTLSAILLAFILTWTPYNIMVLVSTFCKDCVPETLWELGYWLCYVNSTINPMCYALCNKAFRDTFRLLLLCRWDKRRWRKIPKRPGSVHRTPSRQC
Sequence of 5-hydroxytryptamine receptor 2A (Homo sapiens) (P28223 whole entry, looked up): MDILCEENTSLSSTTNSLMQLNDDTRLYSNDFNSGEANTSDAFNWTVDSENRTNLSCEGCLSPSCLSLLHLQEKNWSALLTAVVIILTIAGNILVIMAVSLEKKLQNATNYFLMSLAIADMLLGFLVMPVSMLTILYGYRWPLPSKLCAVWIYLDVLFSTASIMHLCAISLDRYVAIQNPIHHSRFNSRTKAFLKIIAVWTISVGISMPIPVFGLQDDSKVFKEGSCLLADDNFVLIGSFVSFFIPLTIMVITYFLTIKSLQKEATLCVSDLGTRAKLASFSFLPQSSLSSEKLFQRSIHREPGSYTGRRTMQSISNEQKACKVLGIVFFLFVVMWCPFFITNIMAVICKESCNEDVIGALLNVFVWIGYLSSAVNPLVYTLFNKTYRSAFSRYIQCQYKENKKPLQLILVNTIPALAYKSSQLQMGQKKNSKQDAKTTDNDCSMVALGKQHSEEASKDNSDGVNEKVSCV
Sequence of KiSS-1 receptor (Homo sapiens) (Q969F8 whole entry, looked up): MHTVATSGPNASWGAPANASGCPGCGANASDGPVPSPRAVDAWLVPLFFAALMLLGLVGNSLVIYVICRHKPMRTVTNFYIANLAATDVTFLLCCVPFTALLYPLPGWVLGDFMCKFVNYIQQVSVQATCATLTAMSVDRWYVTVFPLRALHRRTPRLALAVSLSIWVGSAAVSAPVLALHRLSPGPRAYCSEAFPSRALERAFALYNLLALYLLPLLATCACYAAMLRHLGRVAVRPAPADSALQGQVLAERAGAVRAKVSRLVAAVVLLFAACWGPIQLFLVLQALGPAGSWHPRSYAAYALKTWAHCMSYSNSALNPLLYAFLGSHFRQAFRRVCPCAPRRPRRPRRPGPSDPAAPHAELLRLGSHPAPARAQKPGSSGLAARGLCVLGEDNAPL
Sequence of Beta-2 adrenergic receptor (Homo sapiens) (P07550 whole entry, looked up): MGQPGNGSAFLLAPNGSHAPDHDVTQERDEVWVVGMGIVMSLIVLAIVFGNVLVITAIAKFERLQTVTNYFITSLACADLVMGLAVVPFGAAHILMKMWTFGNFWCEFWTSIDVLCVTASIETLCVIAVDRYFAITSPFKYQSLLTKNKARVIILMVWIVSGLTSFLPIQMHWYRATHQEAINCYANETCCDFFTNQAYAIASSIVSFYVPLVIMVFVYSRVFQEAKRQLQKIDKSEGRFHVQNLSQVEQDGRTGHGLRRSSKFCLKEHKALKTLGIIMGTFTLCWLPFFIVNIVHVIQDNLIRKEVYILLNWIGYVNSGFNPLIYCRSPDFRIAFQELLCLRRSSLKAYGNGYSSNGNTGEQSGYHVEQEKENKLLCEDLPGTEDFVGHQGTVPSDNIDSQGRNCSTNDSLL
Sequence of Gonadotropin-releasing hormone receptor (Homo sapiens) (P30968 whole entry, looked up): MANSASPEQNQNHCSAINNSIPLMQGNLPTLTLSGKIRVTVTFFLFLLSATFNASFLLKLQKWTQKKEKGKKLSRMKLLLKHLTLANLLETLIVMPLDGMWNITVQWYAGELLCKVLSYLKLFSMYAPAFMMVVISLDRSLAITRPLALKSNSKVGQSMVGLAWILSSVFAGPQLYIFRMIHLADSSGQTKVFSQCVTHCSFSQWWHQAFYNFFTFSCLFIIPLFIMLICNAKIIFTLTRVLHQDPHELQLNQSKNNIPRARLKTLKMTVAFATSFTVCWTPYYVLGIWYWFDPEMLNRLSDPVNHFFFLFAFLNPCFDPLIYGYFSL
Sequence of D(2) dopamine receptor (Homo sapiens) (P14416 whole entry, looked up): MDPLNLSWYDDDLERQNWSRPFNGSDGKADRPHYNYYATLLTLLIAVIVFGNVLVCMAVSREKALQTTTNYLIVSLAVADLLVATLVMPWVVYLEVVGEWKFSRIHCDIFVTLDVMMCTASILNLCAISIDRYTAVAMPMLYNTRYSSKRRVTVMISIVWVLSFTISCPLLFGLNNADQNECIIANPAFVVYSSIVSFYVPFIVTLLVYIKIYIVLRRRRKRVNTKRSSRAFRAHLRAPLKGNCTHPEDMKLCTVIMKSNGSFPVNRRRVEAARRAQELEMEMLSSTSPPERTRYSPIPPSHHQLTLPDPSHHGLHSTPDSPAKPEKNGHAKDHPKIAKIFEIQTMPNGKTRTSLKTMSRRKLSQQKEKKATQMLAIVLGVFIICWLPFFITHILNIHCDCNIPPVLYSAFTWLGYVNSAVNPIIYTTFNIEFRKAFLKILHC

Regarding `Cc1ccc(C(=O)Nc2ccc(S(=O)(=O)O)c3cc(S(=O)(=O)O)cc(S(=O)(=O)O)c23)cc1NC(=O)c1cccc(NC(=O)Nc2cccc(C(=O)Nc3cc(C(=O)Nc4ccc(S(=O)(=O)O)c5cc(S(=O)(=O)O)cc(S(=O)(=O)O)c45)ccc3C)c2)c1`, the Potency result in assay [1], in [2], in assay [3], in [4], in assay [5] and in assay [6] was “inactive” in each case. For the same compound, the Potency entry in [7], in [8], in assay [9], in assay [10], in assay [11] and in assay [12] was “inactive” each time. The Potency result in assay [13], in assay [14], in assay [15], in assay [16], in assay [17] and in assay [18] was “inactive” in each case. The Potency entry in [19] was “inactive”.

For `C=C(C)C(=O)OCCCCCCCCCCCCC`, the Potency result in assay [1], in assay [2], in [3], in assay [4], in assay [5] and in assay [6] was “inactive” each time. Further, the Potency result in assay [7], in assay [8], in [9], in assay [10], in [11] and in assay [12] was “inactive” throughout. For the same compound, the Potency entry in assay [13], in assay [14], in assay [15], in assay [16], in assay [18] and in assay [19] was “inactive” in each case.

For `CC(=O)OC/C=C(\C)CC/C=C(\C)CCC=C(C)C`, the Potency result in assay [1], in [2], in [3], in assay [4], in [20] and in assay [8] was “inactive” each time. In addition, the Potency result in [10], in [11], in assay [12], in [13], in [14] and in [15] was “inactive” throughout. Further, the Potency entry in assay [16], in assay [17], in assay [18] and in [19] was “inactive” in each case.

On to `CCCCCCCC(=O)[O-].CCCCCCCC(=O)[O-].[Zn+2]`, for which the Potency entry in assay [1], in assay [2], in assay [3], in assay [4], in assay [5] and in [6] was “inactive” throughout. Moreover, the Potency result in assay [7], in [20], in assay [8], in assay [10], in [11] and in assay [12] was “inactive” throughout. Also, the Potency entry in assay [13], in [14], in assay [15], in [16], in assay [17] and in assay [18] was “inactive” throughout. For the same compound, the Potency result in assay [19] was “inactive”.

Turning to `COc1cc(C(=O)NCc2ccc(OCCN(C)C)cc2)cc(OC)c1OC`, the Potency entry in assay [1], in assay [2], in assay [3], in [4], in assay [6] and in assay [7] was “inactive” throughout. Moreover, the Potency entry in assay [20], in assay [8], in assay [9], in assay [10], in assay [11] and in assay [12] was “inactive” in each case. Further, the Potency entry in [13], in assay [14], in [15], in assay [16], in assay [17] and in assay [18] was “inactive” each time.

`Cc1ccc(C(C)(C)O)cc1`: the Potency result in [1], in [2], in assay [3], in [4], in [5] and in [6] was “inactive” each time. The Potency result in assay [7], in [20], in assay [9], in [10], in [11] and in assay [12] was “inactive” throughout. Moreover, the Potency entry in [13], in assay [14], in assay [15], in assay [16], in [18] and in [19] was “inactive” each time.

For the compound `Nc1ccc2c(S(=O)(=O)O)cccc2c1S(=O)(=O)O`, the Potency result in assay [1], in [2], in assay [3], in assay [4], in [5] and in assay [6] was “inactive” in each case. Besides, the Potency result in assay [7], in assay [20], in assay [8], in assay [9], in assay [10] and in assay [12] was “inactive” each time. The Potency entry in assay [13], in [14], in assay [15], in assay [16], in assay [17] and in assay [18] was “inactive” in each case. In assay [19], the Potency result is “inactive”.

As for `CN1CCCC1=O`, the Potency result in assay [1], in assay [2], in [3], in assay [4], in assay [5] and in [7] was “inactive” in each case. The Potency entry in [20], in assay [8], in assay [10], in [11], in assay [12] and in assay [13] was “inactive” in each case. For the same compound, the Potency entry in assay [14], in [15], in [16], in [17], in assay [18] and in assay [19] was “inactive” in each case.

On to `Cc1ccc(S(N)(=O)=O)cc1`, for which the Potency entry in assay [1], in assay [2], in assay [3], in [4], in assay [5] and in [6] was “inactive” each time. The Potency entry in [7], in assay [8], in [9], in [11], in assay [12] and in [13] was “inactive” throughout. For the same compound, the Potency entry in [14], in assay [15], in [16], in assay [18] and in assay [19] was “inactive” in each case.

With `CC(=O)[C@@]1(O)CC[C@H]2[C@@H]3CCC4=CC(=O)CC[C@]4(C)[C@H]3CC[C@@]21C`, the Potency entry in [1], in assay [2], in [3], in [7], in assay [20] and in assay [8] was “inactive” throughout. The Potency entry in assay [14], in assay [17], in [18] and in assay [19] was “inactive” in each case.

In the case of `CN1CCc2cccc3c2[C@H]1Cc1ccc(O)c(O)c1-3`, the Potency result in assay [1], in assay [2], in assay [4], in [5], in [6] and in [7] was “inactive” each time. The Potency entry in [20], in assay [8], in assay [9], in assay [11], in assay [12] and in assay [13] was “inactive” in each case. The Potency entry in [15] was “inactive”. Moreover, in assay [10], the Potency was 1.51 µM (active) and inactive.
